33 molecules from ChEMBL document CHEMBL1961873, “Compounds: GSK PKIS; Assays: Nanosyn kinase panel” (2012) can be followed below.

One assay has as its system Tyrosine-protein kinase ABL1 (Homo sapiens), P00519 [Q252H]. The conditions noted are these: at 0.1 µM.
For the molecule `c1ccc(COc2ccc(Nc3ncnc4ccc(-c5ccco5)cc34)cc2)cc1`, the inhibition is 0.54%.

Regarding `COc1ccc2c(-c3ccnc(Nc4cccc(OC(F)(F)F)c4)n3)cnn2n1`, the inhibition amounted to 4.44%.

For `CN1CCC(n2cnc(-c3ccc(F)cc3)c2-c2ccnc(N)n2)CC1`, the inhibition was 2.65%.

`COc1ccc(-c2cc(-c3c[nH]nc3-c3ccccn3)ccn2)cc1`: the inhibition was 10.8%.

In the case of `Cc1cccc(Nc2ncc(-c3ccccc3)o2)c1`, the inhibition stood at 2.49%.

Turning to `COC(=O)c1sc(-n2cnc3cc(OC)c(OC)cc32)cc1OCc1ccccc1C(F)(F)F`, the inhibition stood at 6.05%.

`N#Cc1c(NC(=O)CN2CCOCC2)sc2c1CCCC2`: the inhibition stood at 1.82%.

On to `COc1ccc(-c2cc3c(N)ncnc3o2)cc1`, for which the inhibition was -0.72%.

Regarding `N#Cc1c(NC(=O)c2ccc(F)cc2)sc2c1CCCC2`, the inhibition stood at 1.76%.

On to `Cc1ccc2c(-c3ccnc(Nc4ccccc4)n3)c(-c3ccc(F)cc3)nn2n1`, for which the inhibition stood at 12%.

With `CNC(=O)c1cc(-c2ccc(F)cc2)cc(-c2ccc(S(=O)(=O)N3CCCC3)cc2)c1N`, the inhibition was 1.67%.

Consider `Cc1ccc(O)cc1Nc1ccnc2cc(-c3ccccn3)ccc12`, for which the inhibition turned out to be 94%.

Take `CCc1nn2ncccc2c1-c1ccnc(NC2CC2)n1`: the inhibition turned out to be 2.92%.

As to `CCCN1CCC(c2ccc(Nc3nc(Nc4cc(F)ccc4C(N)=O)c4cc[nH]c4n3)c(OC)c2)CC1`, the inhibition was found to be 3.87%.

As for `Fc1ccc(-c2nn3ccccc3c2-c2ccncc2)cc1`, the inhibition was 0.48%.

Regarding `O=C(O[C@H]1CN[C@H](C#Cc2cc3ncnc(Nc4ccc(Cc5ccccc5)cc4)c3s2)C1)N1CCOCC1`, the inhibition was -0.95%.

On to `COc1ccc(-c2nn3ncccc3c2-c2ccnc(Nc3ccc4c(c3)OCCO4)n2)cc1`, for which the inhibition was determined as 11.9%.

As for `CN(C)CCOc1ccc(-c2nc(-c3ccncc3)c(-c3ccc4c(c3)CC/C4=N\O)[nH]2)cc1`, the inhibition came out at 10.1%.

Take `CCN1CCC(CC(=O)Nc2n[nH]c3nnc(-c4cccc(F)c4F)cc23)CC1`: the inhibition came to 2.12%.

Turning to `COc1cccc(-c2c[nH]c3c(N/N=C/c4ccncc4)ncnc23)c1`, the inhibition was 79.8%.

Consider `Fc1ccc(-c2nn3ncccc3c2-c2ccnc(Nc3ccc4c(c3)OCCO4)n2)cc1`, for which the inhibition turned out to be 31%.

Take `COc1cc(Nc2nccc(Nc3ccc4c(C)n[nH]c4c3)n2)cc(OC)c1OC`: the inhibition was determined as 24.5%.

Take `CC(C)COC(=O)c1ccc2c(c1)/C(=C/Nc1ccc(S(N)(=O)=O)cc1)C(=O)N2`: the inhibition was found to be 3.65%.

With `NS(=O)(=O)c1ccc(N/N=C2\C(=O)Nc3ccc4ncccc4c32)cc1`, the inhibition was 13.3%.

In the case of `COc1cc(N2CCN(C(C)C)CC2)ccc1Nc1nc(Nc2ccc(F)cc2C(N)=O)c2cc[nH]c2n1`, the inhibition was found to be 1.11%.

As to `CCn1c(-c2nonc2N)nc2c(C#CC(C)(C)O)ncc(OC3CCNCC3)c21`, the inhibition was found to be 0.98%.

Turning to `CNC(=O)c1cccc(C#Cc2cncnc2Nc2ccc(OCc3cccc(F)c3)c(Cl)c2)c1`, the inhibition stood at 1.53%.

For `Fc1cccc(COc2ccc(Nc3ncnc4sc(-c5ccco5)cc34)cc2Cl)c1`, the inhibition is 3.83%.

As for `c1ccc(-c2nc3n(c2-c2ccc4c(c2)OCO4)CCC3)nc1`, the inhibition was 0.69%.

On to `O=S(=O)(CCNCc1ccc(-c2ccc3ncnc(Nc4ccc(OCc5cccc(F)c5)c(Cl)c4)c3c2)o1)c1ccccc1`, for which the inhibition stood at 5.71%.

As to `COc1cc(/C=N/Nc2ncnc3[nH]ncc23)ccc1O`, the inhibition was 47.9%.

In the case of `CS(=O)(=O)CCNCc1coc(-c2ccc3ncnc(Nc4ccc(OCc5ccccc5)cc4)c3c2)c1`, the inhibition was found to be 2.14%.

`COc1cc2c(cc1Nc1nc(Nc3ccsc3C(N)=O)c3cc[nH]c3n1)N(C(=O)CN(C)C)CCC2(C)C`: the inhibition came out at 4.15%.

The test system is the same in the next assay. The note with it: at 1 µM.
Regarding `c1ccc(COc2ccc(Nc3ncnc4ccc(-c5ccco5)cc34)cc2)cc1`, the inhibition came to 0.07%.

With `COc1ccc2c(-c3ccnc(Nc4cccc(OC(F)(F)F)c4)n3)cnn2n1`, the inhibition stood at 9.67%.

With `CN1CCC(n2cnc(-c3ccc(F)cc3)c2-c2ccnc(N)n2)CC1`, the inhibition was 6.83%.

`COc1ccc(-c2cc(-c3c[nH]nc3-c3ccccn3)ccn2)cc1`: the inhibition is 41%.

`Cc1cccc(Nc2ncc(-c3ccccc3)o2)c1`: the inhibition was 13.4%.

`COC(=O)c1sc(-n2cnc3cc(OC)c(OC)cc32)cc1OCc1ccccc1C(F)(F)F`: the inhibition came to 18.9%.

As to `N#Cc1c(NC(=O)CN2CCOCC2)sc2c1CCCC2`, the inhibition is 4.61%.

As for `COc1ccc(-c2cc3c(N)ncnc3o2)cc1`, the inhibition was determined as 9.12%.

Take `N#Cc1c(NC(=O)c2ccc(F)cc2)sc2c1CCCC2`: the inhibition turned out to be 2.3%.

On to `Cc1ccc2c(-c3ccnc(Nc4ccccc4)n3)c(-c3ccc(F)cc3)nn2n1`, for which the inhibition was determined as 49.9%.

Consider `CNC(=O)c1cc(-c2ccc(F)cc2)cc(-c2ccc(S(=O)(=O)N3CCCC3)cc2)c1N`, for which the inhibition is 1.16%.

With `Cc1ccc(O)cc1Nc1ccnc2cc(-c3ccccn3)ccc12`, the inhibition is 98%.

As for `CCc1nn2ncccc2c1-c1ccnc(NC2CC2)n1`, the inhibition was found to be 7.3%.

Turning to `CCCN1CCC(c2ccc(Nc3nc(Nc4cc(F)ccc4C(N)=O)c4cc[nH]c4n3)c(OC)c2)CC1`, the inhibition is 9.15%.

Turning to `Fc1ccc(-c2nn3ccccc3c2-c2ccncc2)cc1`, the inhibition turned out to be 6.96%.

Consider `O=C(O[C@H]1CN[C@H](C#Cc2cc3ncnc(Nc4ccc(Cc5ccccc5)cc4)c3s2)C1)N1CCOCC1`, for which the inhibition came out at 1.06%.

In the case of `COc1ccc(-c2nn3ncccc3c2-c2ccnc(Nc3ccc4c(c3)OCCO4)n2)cc1`, the inhibition amounted to 55%.

With `CN(C)CCOc1ccc(-c2nc(-c3ccncc3)c(-c3ccc4c(c3)CC/C4=N\O)[nH]2)cc1`, the inhibition is 45.1%.

For `CCN1CCC(CC(=O)Nc2n[nH]c3nnc(-c4cccc(F)c4F)cc23)CC1`, the inhibition was 3.13%.

For `COc1cccc(-c2c[nH]c3c(N/N=C/c4ccncc4)ncnc23)c1`, the inhibition turned out to be 92.6%.

In the case of `Fc1ccc(-c2nn3ncccc3c2-c2ccnc(Nc3ccc4c(c3)OCCO4)n2)cc1`, the inhibition stood at 75.2%.

With `COc1cc(Nc2nccc(Nc3ccc4c(C)n[nH]c4c3)n2)cc(OC)c1OC`, the inhibition was found to be 72.7%.

Consider `CC(C)COC(=O)c1ccc2c(c1)/C(=C/Nc1ccc(S(N)(=O)=O)cc1)C(=O)N2`, for which the inhibition is 28.9%.

As for `NS(=O)(=O)c1ccc(N/N=C2\C(=O)Nc3ccc4ncccc4c32)cc1`, the inhibition stood at 52.4%.

With `COc1cc(N2CCN(C(C)C)CC2)ccc1Nc1nc(Nc2ccc(F)cc2C(N)=O)c2cc[nH]c2n1`, the inhibition was determined as 2.74%.

In the case of `CCn1c(-c2nonc2N)nc2c(C#CC(C)(C)O)ncc(OC3CCNCC3)c21`, the inhibition stood at 0.41%.

`CNC(=O)c1cccc(C#Cc2cncnc2Nc2ccc(OCc3cccc(F)c3)c(Cl)c2)c1`: the inhibition is 2.58%.

In the case of `Fc1cccc(COc2ccc(Nc3ncnc4sc(-c5ccco5)cc34)cc2Cl)c1`, the inhibition came to 2.01%.

As to `c1ccc(-c2nc3n(c2-c2ccc4c(c2)OCO4)CCC3)nc1`, the inhibition turned out to be 3.62%.

With `O=S(=O)(CCNCc1ccc(-c2ccc3ncnc(Nc4ccc(OCc5cccc(F)c5)c(Cl)c4)c3c2)o1)c1ccccc1`, the inhibition was found to be 6.36%.

Take `COc1cc(/C=N/Nc2ncnc3[nH]ncc23)ccc1O`: the inhibition turned out to be 88.3%.

Regarding `CS(=O)(=O)CCNCc1coc(-c2ccc3ncnc(Nc4ccc(OCc5ccccc5)cc4)c3c2)c1`, the inhibition was determined as 4.18%.

Consider `COc1cc2c(cc1Nc1nc(Nc3ccsc3C(N)=O)c3cc[nH]c3n1)N(C(=O)CN(C)C)CCC2(C)C`, for which the inhibition stood at 2.78%.
